Most compounds without a hit are left out; they make up all but 4.7% or so of the library.
ATXN viability = Viability Counterscreen for Primary qHTS for Inhibitors of ATXN expression; S2 cells (HEK-293 line with an ATXN2-luciferase reporter) viability, CellTiter-Fluor protease fluorescence, 24 h; Potency, µM (top dose mostly 56.7 µM), actives largely listed as cytotoxic; 0.49% of 400,000 active; AID 651635, 2014; also: nearly all actives have a fitted effect of over 40% in size
ATXN2 expr inh = Primary qHTS for Inhibitors of ATXN expression. HEK-293 ATXN2-luciferase reporter, luminescence, 24 h. Potency, µM (doses to about 57 µM), most hits filed as inhibitors. 0.72% of 360,000 active; also: nearly all actives have a fitted effect of over 55% in size
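ATXN2-luciferase reporter cells (luciferase flanked by upstream and downstream ATXN2 gene portions) were treated 24 h at 37 °C with compounds at up to 57 uM. SteadyGlo luminescence gave expression; GF-AFC fluorescence gave viability.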
D3 ag = qHTS of D3 Dopamine Receptor Agonist: qHTS | D(3) dopamine receptor (Homo sapiens), P35462 | 0.58% of 410,000 active | max activation, % | D3R DiscoveRx beta-arrestin cells, luminescence, 90 min; in the data active = max activation above about 30%
Target sequence (P35462 whole entry, looked up): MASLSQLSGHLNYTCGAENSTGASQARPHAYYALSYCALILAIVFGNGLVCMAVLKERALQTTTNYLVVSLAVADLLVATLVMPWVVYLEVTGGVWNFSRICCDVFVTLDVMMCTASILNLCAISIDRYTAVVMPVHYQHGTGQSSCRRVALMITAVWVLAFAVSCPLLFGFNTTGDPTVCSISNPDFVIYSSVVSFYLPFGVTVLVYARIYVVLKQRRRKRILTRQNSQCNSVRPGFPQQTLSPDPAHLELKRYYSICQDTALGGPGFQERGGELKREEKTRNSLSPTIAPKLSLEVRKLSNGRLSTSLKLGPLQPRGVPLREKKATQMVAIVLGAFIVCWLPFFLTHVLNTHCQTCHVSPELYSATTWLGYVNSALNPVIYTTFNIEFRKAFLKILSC
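Agonist-mode cell screen: cells plated at 1500/well and incubated overnight at 37 °C, then exposed to library compounds for 90 min at 37 °C. Detection reagent was added for 30–60 min at room temperature, and luminescence was read.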
TGFb SMAD3 inh = qHTS for Inhibitors of TGF-b. HepG2 CAGA-GFP TGF-b/SMAD3 reporter, GFP fluorescence, 18 h; TGF-beta stimulated, 500 pg/mL final. AID 588855, 2011. 1.2% of 410,000 active. Potency, µM (doses to about 46.1 µM), hits mostly inhibitors; also: nearly all actives have a fitted effect of over 65% in size
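Using HEPG2 CAGA-GFP reporter cells at 1000 cells/well, we pinned test compounds, stimulated with recombinant TGF-beta (500 pg/mL final) and measured total well GFP after 18 h.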
D3 antag = qHTS of D3 Dopamine Receptor Antagonist: qHTS | D(3) dopamine receptor (Homo sapiens), P35462 | D3R cells, DiscoveRx beta-arrestin luminescence, antagonist mode; active compounds read low | max response, negative = inhibition, % | 2.5% of 360,000 active | AID 652054, 2013; in the data active = max response below about -50%; inconclusive = no clear call, values can overlap the other calls
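Cells expressing the human receptor were seeded at 1500 cells/well, incubated overnight at 37 degrees C in 5% CO2, then exposed to library compounds with dopamine controls for 90 minutes at 37 degrees C before luminescent detection.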
HepG2 viability = qHTS for Inhibitors of TGF-b: Cytotox Counterscreen | HepG2 CAGA-GFP viability, ATP luminescence, 18 h | Potency, µM (doses to about 46.1 µM), hits mostly cytotoxic | 0.76% of 410,000 active
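CellTiter-Glo luminescence gave cytotoxicity after 18 hours at 37 degrees C. The cells were HepG2 CAGA-GFP in 1% FBS DMEM, stimulated with 500 pg/mL TGF-beta after compound addition. %Activity was normalised to no-cell wells (complete cell-killing) and DMSO (no toxicity), and curves were fitted and classified.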
Numbers stand for hits; . = inactive; ? = inconclusive; / = not tested or not shown; ! = a repeat was not active; [ ] = remark or other dose. Unless noted, calls follow the shape of the dose curve; as a rule, active = well fitted curve in the direction sought with a large enough effect; inconclusive = small, poorly fitted or top-dose-only effect, or another doubt; inactive = no such curve, though single readings can be large; an effect the other way counts as inactive or inconclusive.

SMILES	ATXN viability	ATXN2 expr inh	D3 ag	TGFb SMAD3 inh	D3 antag	HepG2 viability
CN(C)c1ccc(N=O)cc1	/	/	/	5.01µM	/	.
NC1(c2ccccc2)CCCCC1	.	?	.	/	/	/
CCOC(C(=O)OCCCN(CC)CC)(c1ccccc1)c1ccccc1	.	.	.	.	-54.9	.
c1ccc(N2CCN(c3ccccc3)CC2)cc1	/	/	/	.	/	.
C[C@H]1[C@@H](O)[C@@H](C)/C=C\C=CCC\C=C/C=C\C=C/C=C[C@@H](O[C@H]2O[C@@H](C)[C@@H](O)[C@@H](N)[C@@H]2O)C[C@@H]2O[C@@](O)(C[C@@H](O)[C@H]2C(=O)O)C[C@@H](O)[C@@H](O)CC[C@@H](O)C[C@@H](O)C[C@@H](O)CC(=O)O[C@H]1C	.	/	/	/	/	/
Fc1ccc(CN2CCN(c3ccc(Cl)cc3)CC2)cc1	.	/	.	?	-52.0	.
O=C(Cc1ccccc1)N1CCN(Cc2ccc(Cl)cc2)CC1	?	?	.	.	.	.
C[C@@H]1[C@H](O)[C@@H](C)/C=C/C=C/CC/C=C/C=C/C=C/C=C/[C@H](O[C@H]2O[C@@H](C)[C@H](O)[C@@H](N)[C@H]2O)CC2O[C@](O)(C[C@@H](O)[C@H](O)CC[C@@H](O)C[C@@H](O)C[C@@H](O)CC(=O)O[C@H]1C)C[C@H](O)[C@H]2C(=O)O	/	/	.	/	/	/
CCN1CCN(C(=O)Cc2c(C)n(C(=O)c3ccc(Cl)cc3)c3ccc(OC)cc23)CC1	?	.	.	.	.	.
Cc1cnc(SCc2ccccn2)nc1C1CCCN(C(=O)c2cccc(-c3cccc(F)c3)c2)C1 (stereo not given)	31.6µM	/	/	/	/	/
Cc1cccc(C)c1NC(=O)c1cccn(Cc2ccc3c(c2)OC(F)(F)O3)c1=O	.	.	.	.	.	11.2µM
COC(=O)C1=C(c2ccc(F)cc2OCc2ccccc2)C[C@@H]2CC[C@H]1N2C(=O)NCc1cccc(F)c1	?	.	.	.	.	.
Oc1cc[c]([Hg][Cl])cc1	3.16µM	/	.	/	/	/
O=Cc1cn(Cc2ccc([N+](=O)[O-])cc2)c2ccccc12	.	?	.	2.24µM	.	.
O=C1CCC[C@@H]2[C@H]3CCCN4CCC[C@@H](CN12)[C@@H]34	/	.	/	/	/	/
CN1CC[C@]23c4c5ccc(O)c4O[C@H]2[C@@H](O)CC[C@H]3[C@H]1C5	.	.	.	/	/	/
CN(CC(=O)NC1CCCC1)S(=O)(=O)c1cccc(Cl)c1	.	.	.	?	.	.
CN(C)[C@@H]1C(=O)C(C(N)=O)=C(O)[C@]2(O)C(=O)C3=C(O)c4c(O)cccc4[C@@](C)(O)[C@H]3[C@H](O)[C@@H]12	.	/	/	/	/	/
Cc1ccc(NC(=O)NCc2ccc3c(c2)CCN3C(=O)c2ccccc2)c(Cl)c1	.	.	.	?	/	.
CCOC(=O)c1ccc(N2C(=O)c3n[nH]c(-c4cccs4)c3C2c2ccc(OC)cc2OC)cc1 (stereo not given)	.	.	.	5.01µM	/	.
CC(Cc1ccccc1)NC(=O)NC(C)Cc1ccccc1 (stereo not given)	.	.	.	.	.	.
O=[N+]([O-])c1ccc(N2CCCCC2)c2ncccc12	.	.	.	.	.	.
CCCc1nnc(NC(=O)CCC(=O)N2CCN(CCOC(c3ccccc3)c3ccccc3)CC2)s1	.	.	.	?	.	.
Cc1cccc(CN2CCN(Cc3ccc(Cl)cc3)CC2)c1	?	.	.	?	-64.1	.
CN1C[C@H](C(=O)N[C@]2(C)O[C@]3(O)[C@H]4CCCN4C(=O)[C@H](Cc4ccccc4)N3C2=O)C[C@H]2c3cccc4[nH]cc(c34)C[C@@H]21	.	/	/	/	/	/
SMILES	ATXN viability	ATXN2 expr inh	D3 ag	TGFb SMAD3 inh	D3 antag	HepG2 viability
O=C(CCN1CCN(c2ccccc2)CC1)c1ccc(Br)cc1	/	/	.	?	-59.6	.
Cc1ccc(-c2nnc(Nc3ccc(Br)cc3)c3ccccc23)cc1S(=O)(=O)NCc1nc2ccccc2[nH]1	.	.	.	?	/	.
Cc1ccc(Cn2cc(C=O)c3ccccc32)cc1	?	?	.	0.355µM	.	.
CN[C@@]1(c2ccccc2Cl)CCCCC1=O	.	/	/	/	/	/
COC(=O)C1=C(c2ccc(Cl)c(C(F)(F)F)c2)C[C@@H]2CC[C@H]1N2C(=O)N1CCC(O)(c2ccc(Cl)cc2)CC1	?	?	.	14.1µM	.	.
CCOc1ccc(-c2c(C)n(-c3ccc(OCC)cc3)c3[n+]2CCCCC3)cc1	.	?	.	1µM	.	.
Cc1c(Cl)ccc2sc(N3CCN(C(=O)CCS(=O)(=O)c4ccc(F)cc4)CC3)nc12	.	.	.	8.91µM	/	.
O=C(Nc1ccc(OC(F)(F)F)cc1)Oc1ccccc1N1CCCCC1	?	/	.	12.6µM	.	.
COC(=O)C1=C(c2ccc(Cl)c(C(F)(F)F)c2)C[C@@H]2CC[C@H]1N2C(=O)N1CCCC1	.	.	.	.	.	.
CCNC(=O)C[C@@H]1N=C(c2ccc(Cl)cc2)c2cc(OC)ccc2-n2c(C)nnc21	/	.	/	/	/	/
Cc1ccc(C(=O)CN2CCOCC2)cc1	/	/	/	.	/	.
CN(C)c1ccc(CN2CCc3nc(N4CCN(c5ccccn5)CC4)ncc3C2)cc1	?	28.2µM	.	8.91µM	/	.
CC(C)NC(C)Cc1ccc(I)cc1 (stereo not given)	.	.	.	.	-88.7	.
Cc1cc(O)c(CN2CCN(c3ccccc3)CC2)cc1C	.	.	.	.	-64.8	.
CN1C[C@H](C(=O)N[C@]2(C)O[C@@]3(O)[C@@H]4CCCN4C(=O)[C@H](Cc4ccccc4)N3C2=O)CC2c3cccc4[nH]cc(c34)C[C@H]21 (stereo not given in full)	?	.	.	.	-65.3	.
O=C(N[C@H]1CN2CCC1CC2)c1ccc(Cl)cc1	/	.	/	/	/	/
CC1=C(O)C(=O)C=C2C1=CC=C1C2(C)CCC2(C)C3CC(C)(C(=O)O)CCC3(C)CCC12C (stereo not given)	5.62µM	4.47µM	.	2µM	-80.9	3.16µM
O=c1oc2cccnc2n1CCS(=O)(=O)c1ccc(F)cc1	.	.	.	.	.	.
C[C@]12CCC3C(CC[C@H]4C[C@H](O)CC[C@]34C)C1C[C@@H](O)[C@@H]2O (stereo not given in full)	.	.	.	.	.	.
CSc1ncc(CN2CCCC(C(=O)c3cccc(Cl)c3)C2)cn1 (stereo not given)	.	.	.	.	.	.
CCOc1ccccc1NC(=O)NCc1ccc2c(c1)CCN2C(=O)c1ccccc1	/	/	.	?	/	.
Fc1ccccc1N1CCN(Cc2ccc3c(c2)OCO3)CC1	.	.	.	.	?	.
Oc1cc2c(cc1CN1CCN(c3ccccc3)CC1)CCC2	.	.	.	.	.	.
O=C1NC(=O)C(=Cc2ccc(SC3CCCCC3)o2)C(=O)N1	/	17.8µM	.	?	.	.
